Sampled rows, rich in hits. Any-hit rate of the full collection: about 7.4%.
Hedgehog inh = blocks Sonic Hedgehog signaling; Shh-LIGHT2 Gli-luciferase reporter, 30 h; 22,000 tested, 2.1% active; AID 2313; inhibition, % (concentration not given with the values);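 active = mean inhibition across valid replicates above about 65%, limit read from the data; inconclusive = mean under the limit, yet half or more replicates past it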;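 note: pathway switched on by Shh-conditioned medium diluted 1 in 25 in low serum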
NOMO-1 viab = STK33 inhibitor candidate reducing NOMO-1 cell viability; NOMO-1 AML viability, CellTiter-Glo luminescence, 72 h; inhibition, % (concentration not given with the values); 37,000 tested, 7.5% active; AID 2330; in the data active = inhibition above about 80%; inconclusive = no clear call, values can overlap the other calls
MITF inh = MITF inhibition; TRPM1 promoter luciferase, luminescence, 24 h; inhibition, % (test concentration not listed); 37,000 tested, 0.28% active; in the data active = inhibition above about 85%; inconclusive = no clear call, values can overlap the other calls; inactive = below about 68%;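 note: human melanocyte line stably carrying TRPM1 promoter luciferase reporter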
YB-1 expression = YB-1 expression inhibition; U2OS, qRT-PCR YB-1 vs CDIP delta delta Cp, 16 h; active compounds read high; zero = DMSO, each unit about twofold; delta delta Cp (YB-1 minus CDIP) (test concentration not listed); 30,000 tested, 0.37% active; AID 434959;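 active = delta delta Cp rounded down to an integer at or above 3, about 3 SD of DMSO wells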;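 note: higher means less YB-1 transcript or more CDIP transcript relative to DMSO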
PD-1 reversal = reversal of PD-1 mediated T-cell inhibition | 29,000 tested, under 10 active | primary human CD4 T cells, PD-L1 beads, CellTiter-Glo 96 h | activation, % (concentration not given with the values); call rule not given here
Of the large screens only hits and unclear results are named; the others gave an inactive call.

O=C(CSc1nc2ccccc2[nH]1)Nc1cccc(C(=O)O)c1	none (no result: Hedgehog inh, YB-1 expression)
COc1ccc(NC(=O)CSc2nc3ccc([N+](=O)[O-])cc3[nH]2)cc1	none (no result: Hedgehog inh, YB-1 expression, PD-1 reversal)
Clc1ccc(-c2cnc3n2CCC3)cc1Cl	NOMO-1 viab 112 (no result: Hedgehog inh)
C=C(C(=O)O[C@H]1C/C=C(/C)C[C@H](O)[C@H]2[C@H](C)C(=O)O[C@@H]2/C=C\1C)[C@@H]1CCC(=C)[C@@H]2C[C@H](O[C@@H]3O[C@H](COC(=O)CC(=O)O)[C@@H](O)[C@H](O)[C@H]3O)C(=C)[C@@H]2C1	NOMO-1 viab 105
CC(=O)OC[C@]12[C@H](OC(C)=O)[C@H](OC(C)=O)[C@@H]3[C@@H](OC(C)=O)[C@@]14O[C@@]3(C)COC(=O)c1cnccc1CC[C@H](C)C(=O)O[C@@]4(C)[C@@H](O)[C@H](O)[C@@H]2OC(C)=O	NOMO-1 viab 119
Cc1ccc(S(=O)(=O)Nc2ccc3c(c2)CC(=O)N([C@H](C)CO)C[C@@H](C)[C@@H](CN(C)Cc2ccc(C(=O)Nc4ccccc4N)cc2)O3)cc1	NOMO-1 viab 107.4 (no result: Hedgehog inh)
CC(=O)Nc1cccc(NC(=O)c2cccc(Cn3cc(Cl)cn3)c2)c1	none (no result: Hedgehog inh, YB-1 expression)
COc1ccc(CN(C)C[C@H]2Oc3c(NS(=O)(=O)c4ccc(F)cc4)cccc3C(=O)N([C@H](C)CO)C[C@@H]2C)cc1	none
Cc1noc(COc2ccccc2)c1C(=O)Sc1ccc(F)cc1F	NOMO-1 viab 123 (no result: Hedgehog inh)
N#C/C(=C(\O)c1ccc(C(=O)c2ccccc2)cc1)c1nc2ccccc2s1	Hedgehog inh 96
O=C(Oc1cc(OC(=O)c2ccco2)cc(OC(=O)c2ccco2)c1)c1ccco1	none
Cc1noc(C)c1NC(=O)Nc1ccc2c(c1)C(=O)N([C@H](C)CO)C[C@H](C)[C@H](CN(C)S(C)(=O)=O)OCCCC[C@@H](C)O2	none
C=CCN1C(=O)/C(=C/c2cc(C)n(CCOC)c2C)C(=O)NC1=S	none
COC(=O)c1cc(C)nc(Sc2ccccc2NC(=O)Nc2ccc(Cl)cc2)n1	NOMO-1 viab 108.7
Cc1nc(C)c(C(=O)C2C(=O)C(=O)N(CCN(C)C)C2c2ccccc2F)s1 (centres undefined)	none (no result: Hedgehog inh, YB-1 expression)
C[C@@H]1CN([C@@H](C)CO)C(=O)c2cc(NC(=O)Cc3cn(C)c4ccccc34)ccc2O[C@H]1CN(C)Cc1ccc(Cl)c(Cl)c1	NOMO-1 viab 97 (no result: Hedgehog inh)
COc1ccccc1C1CCN(Cc2cccc3ccccc23)CC1	NOMO-1 viab 100
Cc1nnc(Nc2ccc(OCC(=O)N3CCN(c4ccccc4)CC3)cc2)c2ccccc12	NOMO-1 viab 88 (no result: Hedgehog inh, YB-1 expression)
C[C@H](CO)N1C[C@H](C)[C@H](CN(C)Cc2ccc(-c3ccccc3)cc2)Oc2ccc(NC(=O)CCCCCC(=O)Nc3ccccc3N)cc2C1=O	none (no result: Hedgehog inh)
COc1ccc(/C=C/C(=O)CC(=O)/C=C/c2cccc(O)c2OC)cc1O	Hedgehog inh 69, NOMO-1 viab 115 (no result: PD-1 reversal)
C#CCOc1ccc(C(Nc2ccccn2)c2ccc3cccnc3c2O)cc1 (centres undefined)	NOMO-1 viab 113 (no result: Hedgehog inh, YB-1 expression, PD-1 reversal)
C[C@@H]1CN([C@@H](C)CO)C(=O)c2cccc(NC(=O)C3CCCCC3)c2O[C@H]1CN(C)Cc1ccc(C(F)(F)F)cc1	NOMO-1 viab 105
C[C@@H]1CN([C@H](C)CO)C(=O)c2cccc(NC(=O)CCCCCC(=O)Nc3ccccc3N)c2O[C@H]1CN(C)S(=O)(=O)c1ccc(Cl)cc1	NOMO-1 viab 120.6 (no result: Hedgehog inh)
CN(CC(=O)Nc1ccccc1F)S(=O)(=O)c1ccc2ccccc2c1	none (no result: Hedgehog inh, YB-1 expression)
Cc1ccnc(NC(c2cccc(F)c2)c2ccc3ccc(C)nc3c2O)c1 (centres undefined)	NOMO-1 viab 115.8 (no result: Hedgehog inh, YB-1 expression, PD-1 reversal)
COc1ccc(S(=O)(=O)Nc2ccc3c(c2)C(=O)N([C@@H](C)CO)C[C@@H](C)[C@H](CN(C)Cc2ccc(C(F)(F)F)cc2)O3)cc1	NOMO-1 viab 113
C/C=C(/C)C(=O)OC1c2c(ccc3ccc(=O)oc23)OC(C)(C)C1OC(=O)/C(C)=C\C (centres undefined)	NOMO-1 viab 111
CCOc1ccc(NC(=O)CSc2nc(N)c3c4c(sc3n2)COC(C)(C)C4)cc1	none (no result: Hedgehog inh, YB-1 expression, PD-1 reversal)
C[C@H](CO)N1C[C@H](C)[C@H](CN(C)Cc2ccc(Cl)c(Cl)c2)Oc2c(NC(=O)C3CCCCC3)cccc2C1=O	NOMO-1 viab 92
Clc1ccc2ncnc(NCc3ccc4c(c3)OCO4)c2c1	NOMO-1 viab 82.5
CCOC(=O)c1cnn(-c2nc(SC)nc3sc4c(c23)CCC4)c1N	none (no result: Hedgehog inh, YB-1 expression, PD-1 reversal)
CCC(C)(CN(C)C)OC(=O)c1ccccc1 (centres undefined)	none
CC(C)NC(=O)N(C)C[C@@H]1Oc2ccc(NC(=O)c3ccncc3)cc2C(=O)N([C@H](C)CO)C[C@@H]1C	none (no result: Hedgehog inh)
C[C@@H]1CN([C@H](C)CO)C(=O)c2cc(NC(=O)CCC(F)(F)F)ccc2O[C@@H]1CN(C)S(=O)(=O)c1ccc(Cl)cc1	none
COc1ccc(C(=O)Nc2ccc(S(=O)(=O)Nc3cc(C)on3)cc2)cc1	none (no result: Hedgehog inh, YB-1 expression)
O=S(=O)(CCSc1nc2ccccc2o1)c1nc2ccccc2s1	NOMO-1 viab 127 (no result: Hedgehog inh, YB-1 expression)
Cc1cc2nc(Nc3nc4ccccc4c(=O)[nH]3)nc(C)c2cc1C	NOMO-1 viab 127 (no result: Hedgehog inh, YB-1 expression)
CC(C)NC(=O)Nc1ccc2c(c1)C(=O)N([C@H](C)CO)C[C@H](C)[C@@H](CN(C)CC1CC1)OCCCC[C@@H](C)O2	none (no result: Hedgehog inh, PD-1 reversal)
C[C@@H]1CN([C@@H](C)CO)C(=O)c2cccc(NC(=O)NC3CCCCC3)c2O[C@@H]1CN(C)Cc1ccc(Cl)c(Cl)c1	NOMO-1 viab 100
Cc1ccc(S(=O)(=O)Nc2ccc3c(c2)CC(=O)N([C@@H](C)CO)C[C@H](C)[C@@H](CN(C)Cc2ccc(C(=O)Nc4ccccc4N)cc2)O3)cc1	none (no result: Hedgehog inh)
O=C(Oc1cc(=O)oc2c1c(=O)n1c3c(cccc23)CC1)c1ccccc1	NOMO-1 viab 140
COc1ccc(NC(=O)Nc2ccc3c(c2)C(=O)N([C@H](C)CO)C[C@@H](C)[C@H](CN(C)S(=O)(=O)c2ccc(C)cc2)O3)cc1	none
C[C@@H]1CN([C@H](C)CO)C(=O)c2cccc(NC(=O)CCCCCC(=O)Nc3ccccc3N)c2O[C@@H]1CN(C)S(=O)(=O)c1ccc(F)cc1	none (no result: Hedgehog inh)
C[C@H](CO)N1C[C@H](C)[C@@H](CN(C)Cc2ccc(Cl)c(Cl)c2)Oc2c(NS(C)(=O)=O)cccc2C1=O	none

Screening results as filed in PubChem.
